# According to publication PMC12136788:
# Where a chain is given by its changes, count along the chain named. In all, about 24,000 sequences were measured (“enrichment r”: median about 0.99, highest 2% from about 3.7 on). The sample as a whole holds a higher share of the highest values than the screen did.
# T1: UNK ZnF1-3 (human, UniProt Q9C0B0 31-174)
# T1 sequence: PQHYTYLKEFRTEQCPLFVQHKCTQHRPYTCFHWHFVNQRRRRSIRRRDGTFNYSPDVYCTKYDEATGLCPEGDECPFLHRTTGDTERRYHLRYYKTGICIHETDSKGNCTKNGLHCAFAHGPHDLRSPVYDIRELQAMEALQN
# B1: chr2:160855017:160855018:-_ENSMUSG00000057133_ENSMUST00000039782|mus_mus|FALSE|FALSE (ssRNA)
# RNA: GGGAGUUCUACAGUCCGACGAUCAUCCUUUUCCAGUUCUUCCAUUGUGGCCCAUUUACAAUGUAAAUAGGAAAAAUUUCUAUACUUAACGUAGAAAAGCUCUAGGUCGAAUGGAGGUUCUCCUGGGUGAACCUCCUGGACAGUCAACAGAGGAUUGAGCAUCA
# B2: chr7:150915252:150915253:-_ENSG00000033050_ENST00000287844|hu_mus|FALSE|FALSE (ssRNA)
# RNA: GGGAGUUCUACAGUCCGACGAUCCUUCCCUGCUCCAUUGGGUCCUACCAGAGCCACUCGUGUGUCAAGAUCAAUACCAAAUUCUAGAUUAUUGUAGAUGCAAGGCCCGUCUUUCGUAUAUUUGAAGCUCACGUUCUGCACCAUCAACAGAGGAUUGAGCAUCA
# B3: chr2:78753848:78753849:+_ENSMUSG00000027011_ENSMUST00000028398|mus_mus|FALSE|FALSE (ssRNA)
# RNA: GGGAGUUCUACAGUCCGACGAUCGUUAUCUCCUUUAGGCCCAGCACUGCAGUUAGGAGGAGGAUCAAGGGUUAUCUCUGCUAGCUCCUUCUGAAUUCUUUUAGCACUAGUGGAUAACUUAGCAGUCGUUUUGCUAGAGAGUUUCAACAGAGGAUUGAGCAUCA
# B4: chr2:4828950:4828951:+_ENSMUSG00000026662_ENSMUST00000115019|mus_hu|FALSE|FALSE (ssRNA)
# RNA: GGGAGUUCUACAGUCCGACGAUCUAAAAUCUAGUUUUUCCCGAUAAAUUGUACUUUAGGCAAAACCCUCCCAACGCUUCUAAAAUAAUACUAAAAGGGGCAUCUGAUUAUACAAGAGCAAUUUAAAAAAUUAAAUAUUUAUUUCAACAGAGGAUUGAGCAUCA
# B5: chr11:30747457:30747458:+_ENSMUSG00000040850_ENSMUST00000041231|mus_mus|motif|central (ssRNA)
# RNA: GGGAGUUCUACAGUCCGACGAUCACCCUUAAAGAGGCAGAAACGCCGGGGACUAAACUUAUCUCUUCCUUUUCUGUCUUCGGAAGAUAGAAAUGUGAUUAACUGCUCAACAAACUUAGGAUCAGAAAAACGAUCAUAUAUAAUCAACAGAGGAUUGAGCAUCA
# B6: chr11:43534790:43534791:+_ENSMUSG00000044950_ENSMUST00000129229|mus_mus|FALSE|FALSE (ssRNA)
# RNA: GGGAGUUCUACAGUCCGACGAUCUCUGAUUUUCUCAUGUGUUCUCCAUUCAUUAAACAAGAAAAAUUAAGGGGUUUCAUACUAUGUAUUUAGCAAAGACAAGGAAAUCUGAAAUCUCUGUUAAGAAUUCAUGUUCCAUGCACCCAACAGAGGAUUGAGCAUCA
# B7: chr2:4828950:4828951:+_ENSMUSG00000026662_ENSMUST00000115019|mus_hu|motif|central (ssRNA)
# RNA: B4 RNA with U80G, A81G
# B8: chr1:39494447:39494448:+_ENSG00000168653_ENST00000372967|hu_mus|hu_hu_hu_mus_False|68_88 (ssRNA)
# RNA: GGGAGUUCUACAGUCCGACGAUCGCACCGAGCGGCGUUCUUAUAGGGCUGUUCACCGCUUAGGAACGUCAACCAUCGGUCCAGGCUGAUGCCCAGCUUUUUCUGUAUGUCAAGGAAAGGCAUGGCUCUGCAGUGCCCUUGUCACAACAGAGGAUUGAGCAUCA
# B9: chr14:76904540:76904541:+_ENSMUSG00000022010_ENSMUST00000022587|mus_hu|motif|central (ssRNA)
# RNA: GGGAGUUCUACAGUCCGACGAUCAAAGAAAUUGAAAAAUGUCUCAGUUGGUAAACUCCUAGAUCCAUCGCCACUGGUCGGCACCAUUGGGAUUUCAUGCAAUUGCAGCCAAAAACACCCUCGUGGAAAAAAAGAGGGAACACCCAACAGAGGAUUGAGCAUCA
# B10: chr10:1038518:1038519:+_ENSG00000107937_ENST00000545048|hu_hu|hu_hu_hu_mus_False|28_58 (ssRNA)
# RNA: GGGAGUUCUACAGUCCGACGAUCCAGUCUGUCAUGGUAAUUCUGUUGAGUAAAUUUGACUUUUCUCAUAUAAAAAUGUCUAAUGCGAUGAAUUUGAUAAUGUUUAUGAAUAACGGUUGGAGUCUUUCGUUGAGUCUUGGAUAACAACAGAGGAUUGAGCAUCA
# B11: chr15:88518400:88518401:-_ENSMUSG00000022387_ENSMUST00000109381|mus_hu|FALSE|FALSE (ssRNA)
# RNA: GGGAGUUCUACAGUCCGACGAUCCCCGUCUUAUUAAAUAAGUGGUACUCUGUGUAAAGAGCAUGAUUUACAAAAUUAUUAAACAUUCAAAAGUCUUUAAGAAAAAGCUACAUAUCAAAGAAAGUGACGCCAGCAGCACGGCCUCAACAGAGGAUUGAGCAUCA
# B12: chr11:120466956:120466957:+_ENSMUSG00000025135_ENSMUST00000093140|mus_mus|FALSE|FALSE (ssRNA)
# RNA: GGGAGUUCUACAGUCCGACGAUCCAAGCAGAGGCCUCCAGCACGGCUCGGAACUGUAAUGAGUUUUACUUAUUGAAUAAAGUGUCAAUGUGAUGGGAAAACAAAACAGUCAGCAAAGCUCCUUUCAACCUUGUCCCAGCCAAACAACAGAGGAUUGAGCAUCA
# B13: chr6:53132721:53132722:-_ENSG00000012660_ENST00000304434|hu_hu|FALSE|FALSE (ssRNA)
# RNA: GGGAGUUCUACAGUCCGACGAUCUUACCUGUUUGACCACUGCCUCAAAUGUGUGAGAUGUGAUUUUAUGAUAAGCAGUCUAUUAUUUUUAAACAAGAGGUUCUAAACACAUCUUUAGAUUCUAAGCAGAAAGAAAUUACAAGUCAACAGAGGAUUGAGCAUCA
# B14: chr7:90019461:90019462:+_ENSMUSG00000057706_ENSMUST00000082237|mus_mus|FALSE|FALSE (ssRNA)
# RNA: GGGAGUUCUACAGUCCGACGAUCCGUCACAAUCGUGUGAUUAUUAAAAUAAUACAGUGUUCUUUGCCAUAAGGCCAUACUAAAAAUAAAAAGAUUUAACCCAGCUACAAAAAAGUUCACUGAACUUAAAUUAAAAUACUUGUACAACAGAGGAUUGAGCAUCA
# B15: chr7:90019461:90019462:+_ENSMUSG00000057706_ENSMUST00000082237|mus_hu|FALSE|FALSE (ssRNA)
# RNA: GGGAGUUCUACAGUCCGACGAUCCGUCACAAUUGUGUGAUUAUUAAAAUAAUACAGUGUUCUUUGCCAUAAGGCCAUACUAAAAUAAAAAGAUUUAACCCAGCUACAAAAAAGUUCACUGAACUUAAAUUAAAAUACUUGUAACAACAGAGGAUUGAGCAUCA
# B16: chr15:88518400:88518401:-_ENSMUSG00000022387_ENSMUST00000109381|mus_mus|FALSE|FALSE (ssRNA)
# RNA: GGGAGUUCUACAGUCCGACGAUCCCCGUCUUAUUAAAUAAGCGGUACUCUGUGUAAAGAGCAUGAUCUACAAAAUUAUUAAACAUUCAAAAGUCUUUAAAAAAAAAAAAAAACCCUACAGAUUAGAAUAAGUGAGGCCUCGGCCAACAGAGGAUUGAGCAUCA
# Molecular target: T1, UNK ZnF1-3
# Experiment: nsRBNS (natural sequence RNA bind-n-seq); RBNS binding buffer (assumed for nsRBNS): 25 mM Tris pH 7.5, 150 mM KCl, 3 mM MgCl2, 0.01% Triton X-100, 500 ug/ml BSA, 20 U/ml SUPERase-In, 4 C; UNK is unkempt and MSI1 is Musashi-1; names of the RNAs are library labels; protein concentration not given here; high values mean tight binding
row,Binder,binding signal [enrichment R]
1,B1,0.614
2,B2,1.41
3,B3,1.05
4,B4,6.73
5,B5,0.632
6,B6,0.874
7,B7,4.08
8,B8,0.613
9,B9,1.75
10,B10,1.2
11,B11,10
12,B12,1.39
13,B13,1.61
14,B14,3.43
15,B15,3.55
16,B16,6.27
